Assay outcomes: PubChem, National Center for Advancing Translational Sciences (NCATS)
Compounds with a hit are over-represented: about 21% of the library has one in this group of screens.
IL-1B inflam inh: inhibitors of inflammasome signaling (IL-1 beta secretion); THP-1 LPS/ATP IL-1B secretion, AlphaLISA, 16 h; stronger effect = lower value; activity change, % at 57.5 µM; hit rate 4.7% among 360,000; AID 743279; in the data active = activity change below about -50%; inconclusive = mostly about -30% to -49%; note: % is set by controls: 0 for no effect and ±100 for the full control effect
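Secreted IL-1B measured by AlphaLISA bead assay after 16 h compound exposure of THP-1 cells; compounds (final up to 57.5 uM) added 1 h before LPS (250 ng/mL) and ATP (1.25 mM) stimulation; lower signal means less secretion.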
ClpP mod: qHTS Assay for Activators of ClpP. Potency, µM (series often up to 57.5 µM), for inactives: at the top dose activity change, negative = active. hit rate 1.9% among 340,000. purified B. subtilis ClpP, FRET peptide cleavage, 20 min. AID 651965, 2013; active = well fitted falling curve with a large enough effect; inconclusive = small, poorly fitted or top-dose-only effect; inactive = no such curve, though single readings can be large or run the other way; note: potency is the fitted concentration of half-maximal effect; the source files actives as falling curves though it sought activators and does not explain the sign; nearly all actives have a fitted effect of over 65% in size
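FRET quenching reversal measured ClpP activation: 10 microg/mL B. subtilis ClpP at pH 8 with the FRET-FV decapeptide, read at 430 nm after 320 nm excitation. The 20-min minus 0-min signal was scaled between DMSO/no-enzyme wells and ADEP (5.8 microM final).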
DT40 TDP1 CPT: DT40-hTDP1 cell growth loss with CPT; chicken DT40 Tdp1-/-;hTDP1 cells + 20 nM CPT, ATP luminescence, 48 h; Potency, µM (highest dose often 46.2 µM), for the others: top-dose activity change, negative = growth inhibition, usual class: inhibitors; hit rate 12% among 420,000; AID 686979; note: potency is the fitted concentration of half-maximal effect; % is set by controls: 0 for no effect and ±100 for the full control effect; nearly all actives have a fitted effect of over 55% in size
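Cell growth measured by CellTiter-Glo luminescence after a minimum 48 h, 37 C compound exposure with 20 nM CPT in Tdp1-knockout DT40 cells stably expressing hTDP1, seeded 400/well; qHTS titration format.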
D3 antag: antagonists of human D3 dopamine receptor. P35462. max response, negative = inhibition, %. D3R cells, DiscoveRx beta-arrestin luminescence, antagonist mode; stronger effect = lower value. hit rate 2.5% among 360,000; in the data active = max response below about -50%; inconclusive = no clear call, values can overlap the other calls; note: % is set by controls: 0 for no effect and ±100 for the full control effect
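Cells plated overnight at 1500 cells/well, then exposed to library compounds with dopamine controls for 90 minutes at 37 degrees C. DiscoveRx reagent added for 30–60 minutes at room temperature; luminescence read, quantitative HTS format.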
DT40 TDP1 no CPT: qHTS for Inhibitors of human tyrosyl-DNA phosphodiesterase 1 (TDP1): qHTS in cells in absence of CPT; DT40 Tdp1-/- hTDP1 cells, no CPT, ATP luminescence, 48 h; Potency, µM (highest dose often 46.2 µM), inactives show at the highest dose activity change, negative = growth inhibition, usual class: inhibitors; hit rate 15% among 420,000; note: potency is the fitted concentration of half-maximal effect; % is set by controls: 0 for no effect and ±100 for the full control effect; nearly all actives have a fitted effect of over 55% in size
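Luminescent ATP content (CellTiter-Glo) served as the growth readout. Knockout chicken DT40 cells expressing human TDP1 were exposed to compounds without camptothecin for a minimum 48 hr at 37 °C.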
D3 ag: agonists of human D3 dopamine receptor | P35462 | max activation, % | AID 652048 | D3R DiscoveRx beta-arrestin cells, luminescence, 90 min | hit rate 0.58% among 410,000; in the data active = max activation above about 30%; note: 0% is about no effect
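Cells at 1500/well, incubated overnight, then treated with pinned compounds (dopamine as control) for 90 min at 37 degrees C. DiscoveRx reagent added for 30 - 60 minutes at room temperature; luminescence read.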
Starred values were filed as active, the others as inactive; i = inactive; ? = inconclusive; nt = no result shown. Unless noted, calls come from the whole dose curve; as a rule, active = well fitted inhibition curve with a large enough effect; inconclusive = small, poorly fitted or top-dose-only effect; inactive = flat fitted curve, though single readings scatter.

SMILES	IL-1B inflam inh	ClpP mod	DT40 TDP1 CPT	D3 antag	DT40 TDP1 no CPT	D3 ag
CC(=O)Oc1ccc(Cl)cc1/C=C/c1ccc2ccccc2n1	-2.3	1.7%	?	21.1	29.1µM*	-9.0
Cc1ccc(-c2nnc(Nc3cccc(Cl)c3)c3ccccc23)cc1S(=O)(=O)N1CCN(C)CC1	nt	-0.5%	11.6µM*	nt	20.6µM*	1.3
c1ccc(N2CCN(c3nc4cc5c(cc4s3)OCCO5)CC2)cc1	-6.7	-2.8%	?	-4.1	-19.9%	5.5
O=C(CCl)N(c1ccccc1)C1CCCCC1	-101.2*	-0.3%	2.59µM*	-65.4*	2.91µM*	-11.2
Cc1ccc(-c2nnc(Nc3cccc(Br)c3)c3ccccc23)cc1S(=O)(=O)N1CCCCC1	nt	-28.9%	-25.3%	nt	-23.7%	5.9
Nc1c(C(=O)Nc2ccccc2Cl)nnn1-c1ccc2c(c1)OCCO2	-15.3	nt	?	12.2	?	26.0
CC(OC(=O)c1cccnc1Cl)C(=O)Nc1ccc2c(c1)OCO2 (configuration not stated)	12.5	0.7%	?	-17.8	20.6µM*	3.1
O=C(Nc1ccc(F)c(Cl)c1)N1CCN(C(=O)c2nsc3ccccc23)CC1	nt	3.6%	?	nt	?	1.6
CC1CCN(C(=O)Cn2cc(SCC(=O)NCc3ccccc3Cl)c3ccccc32)CC1	nt	-6.0%	?	nt	?	-6.4
C/C=C/c1ccc(OCC(=O)O)c(OC)c1	16.2	nt	-2.0%	-0.1	-16.3%	-0.3
CC(Oc1ccc(F)cc1)C(O)CCN(C)C (configuration not stated)	8.3	2.2%	17.1%	4.6	10.1%	0.3
CCOC(=O)[C@H]1[C@H]2COc3ccc(Br)cc3[C@@H]2N2C(=O)CN(Cc3ccc(OC)cc3)C(=O)[C@@]12C	20.3	-3.4%	?	24.0	?	-22.1
CC(C)C(=O)N1CCN(c2ccc(NC(=O)c3ccc(Br)o3)cc2)CC1	-11.7	-0.5%	?	32.4	-27.0%	-6.0
O=C(NCc1ccc(Cl)cc1)c1ccc(CSc2nc3ccncc3[nH]2)cc1	-74.1*	nt	?	19.6	?	1.2
COc1ccc(NC(C)=O)cc1S(=O)(=O)N(C)Cc1c(C)nn(-c2ccccc2)c1C	-1.0	-2.4%	6.1%	-6.9	5.4%	-3.5
COc1cccc(NC(=O)Nc2ccncc2)c1	29.8	-0.9%	-22.8%	1.9	-22.6%	-0.1
CCCCCn1c(N)c(C#N)c2nc3ccccc3nc21	-11.4	?	-21.7%	8.4	?	7.2
COc1cccc(/C=N/NC(=O)CNC(=O)COc2ccccc2)c1O	180.4	-14.6%	6.51µM*	4.7	7.31µM*	24.6
CCCCCCN(C(=O)CCCN1C(=O)NC(c2ccc([N+](=O)[O-])cc2)C(C(=O)OCc2ccccc2)=C1C)C(C)C(=O)NCCCC (configuration not stated)	-63.4*	2.3%	11.6µM*	5.2	9.2µM*	-14.0
CC(C)c1ccc(C2C3=C(CC(C)(C)CC3=O)NC3=C2C(=O)c2ccccc23)cc1 (configuration not stated)	?	-0.3%	20.6µM*	-29.4	?	-1.5
CCc1nc2c(OCc3cc(Cl)cc(Cl)c3)cccn2c1N(C)C(=O)c1cccc(OC)c1	-55.5*	-0.2%	?	0.6	?	4.5
O=C(NCc1ccc(Cl)cc1)c1ccncc1	11.6	-0.6%	-25.1%	18.1	-2.3%	6.9
O=C(Nc1nnc(-c2ccccc2)s1)c1cccc(S(=O)(=O)N2CCOCC2)c1	10.8	-6.1%	-17.9%	-14.1	-12.8%	-3.3
CN(CC(=O)Nc1cccc(F)c1)C(=O)c1cn(-c2ccccc2)nc1-c1cccs1	-5.2	?	?	-7.9	13µM*	-2.5
CN1CCN(c2nc(NCc3ccco3)nc(N)c2[N+](=O)[O-])CC1	5.1	nt	8.1%	-80.4*	-23.4%	-17.9
SMILES	IL-1B inflam inh	ClpP mod	DT40 TDP1 CPT	D3 antag	DT40 TDP1 no CPT	D3 ag
CCOc1ccc(/C=N/NC(=O)C(O)c2ccccc2)c(O)c1 (configuration not stated)	94.5	nt	4.11µM*	8.5	?	-4.0
COc1cc(-c2nnc(SCC(=O)Oc3ccc(C)cc3C)o2)cc(OC)c1OC	nt	9.1%	1.1%	nt	0.5%	1.3
CC(C)(C)c1ccc(C(=O)NNC(=O)CCC(=O)Nc2ccccc2)cc1	13.7	-0.8%	-25.7%	8.8	10.9%	1.0
NCCSc1c(-c2ccc(Cl)cc2)[nH]c2ccccc12	-64.8*	3.3%	?	22.6	?	-1.0
Cc1ccccc1Cn1c(SCc2ccc(C(=O)NCc3cccs3)cc2)nc2ccncc21	nt	-20.5%	20.6µM*	nt	18.4µM*	-12.8
CCC1CCCCN1C(=O)CSc1n[nH]c(N)n1 (configuration not stated)	6.8	nt	1.6%	-8.8	-3.3%	-12.5
CC1Nc2ncnc(N3CCc4ccccc4C3)c2N(Cc2ccccc2)C1=O (configuration not stated)	-22.7	0.6%	20.6µM*	5.2	?	2.3
COc1ccc(-c2c(-c3ccccc3OC)sc3ccccc23)cc1C=O	20.2	?	?	-59.6*	18.4µM*	-2.3
Cc1onc(-c2ccccc2Cl)c1C(=O)NCCCN1CCOCC1	-3.4	-1.4%	-22.2%	-28.3	-17.3%	-2.7
c1ccc(-c2nn3c(-c4ccccc4)nnc3o2)cc1	-51.3*	-4.0%	?	4.7	?	0.3
O=C(N/C(=C\c1ccccc1)C(=O)N1CCCCC1)c1ccc(Br)o1	6.9	0.2%	?	-11.4	?	-4.5
CCN(CC)S(=O)(=O)c1cc(NC(=O)c2ccccc2OCc2c(C)noc2C)ccc1C	-9.9	-3.5%	16.4µM*	6.0	16.4µM*	2.5
CCOC(=O)c1c(C)nc(C)c(C(=O)OCC)c1-c1cccc([N+](=O)[O-])c1	-17.8	0.8%	-27.2%	0.2	?	6.0
